Experimental data as given in PubChem BioAssay AID1220 (Sanford-Burnham Center for Chemical Genomics, 2008).
About 1,300 (0.68%) of roughly 190,000 compounds were called active. The list comes from a sample in which actives are over-represented; it also holds similar structures and randomly drawn compounds. Unmarked numbers belong to inactive results. Cut-off read from the data, not from the text of the source: active = inhibition above about 50%; inactive = the rest.

Molecular target: Mannose-6-phosphate isomerase (Homo sapiens) (UniProt P34949)
Sequence (P34949 whole entry, looked up): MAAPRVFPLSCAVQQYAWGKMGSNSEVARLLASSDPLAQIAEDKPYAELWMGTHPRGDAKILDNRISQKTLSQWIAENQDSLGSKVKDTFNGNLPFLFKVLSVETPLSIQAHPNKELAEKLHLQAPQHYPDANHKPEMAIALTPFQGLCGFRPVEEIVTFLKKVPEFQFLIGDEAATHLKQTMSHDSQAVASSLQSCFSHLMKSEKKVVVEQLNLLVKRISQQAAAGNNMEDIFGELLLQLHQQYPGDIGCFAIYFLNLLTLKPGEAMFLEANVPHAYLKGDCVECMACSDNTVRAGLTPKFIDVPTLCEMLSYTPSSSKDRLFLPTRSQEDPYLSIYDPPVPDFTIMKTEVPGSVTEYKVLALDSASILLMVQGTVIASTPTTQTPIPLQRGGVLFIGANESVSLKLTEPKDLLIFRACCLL
Assay: human PMI inhibitors, high substrate, primary screen, biochemical, fluorescence intensity, high mannose 6-phosphate (AID 1220)
Conditions: recombinant PMI enzyme, coupled fluorescence intensity; at 20 µM; hits give high values

First: O=C(Nc1ccc(N=Nc2ccccc2)c(NC(=O)C2CCCO2)c1)C1CCCO1 (stereo not given)
Second: S=C(Nc1cccc2ccccc12)NC1CCCCC1
The inhibition of the first is lower: 9% for the first, 48.3% for the second.

First: COc1ccccc1NC(=O)CN1CCN(c2ccccn2)CC1
Second: O=C(O)c1ccccc1C(=O)Nc1ccccn1
The inhibition of the first is lower: -9% for the first, 7.2% for the second.

Going from `COC(=O)Cc1c(C)c2ccc(OCC(=O)N(C)C)cc2oc1=O` to `CCOC(=O)c1c(C)oc2ccc(O)cc12`, the inhibition rises from -8.1% to 2.8%.

Compared with `Cc1cc(C)n(C(=O)CCCCCC(=O)n2nc(C)cc2C)n1`, `Cc1cc(C(=O)CSCCCn2c(=O)[nH]c3ccccc32)c(C)n1C` is lower in inhibition: -6.2% for the first, -21.9% for the second.

Going from `O=C(CCN1C(=O)C2C3C=CC(C3)C2C1=O)Nc1ccccc1` (stereo not given) to `O=C(O)CCCC(=O)Nc1ccccc1C(=O)N1CCOCC1`, the inhibition rises from -8.2% to -1.4%.

Compared with `C/C(=N\NC(=O)Cn1c(-c2ccccn2)nc2ccccc21)c1cccc(O)c1`, `O=C(Nc1cccc2cccnc12)c1cccc2ccccc12` is higher in inhibition: -16.2% for the first, -6.9% for the second.

Compared with `NNC(=O)c1cc2c(s1)CCCCCC2`, `CC1CC(C)CN(CCCNC(=O)c2csc3c2CCCC3)C1` (stereo not given) is higher in inhibition: -2.3% for the first, 8.3% for the second.

Compared with `O=C(Nc1ccc2c(c1)OCCO2)c1cccc(S(=O)(=O)N2CCCCC2)c1`, `O=S(=O)(/N=C(/c1ccccc1)N1CCCCC1)c1ccccc1` is lower in inhibition: 18.2% for the first, 7.7% for the second.

First: COC(=O)c1ccc(C)c(N(CCO)CCO)c1
Second: COC(=O)c1ccc(OC(=O)c2ccco2)cc1
The inhibition of the first is higher: 0.5% for the first, -6.2% for the second.

First: COc1ccc(-n2c(C(C)(C)C)csc2=Nc2c(C)n(C)n(-c3ccccc3)c2=O)cc1
Second: CCN(C(=O)CN1CCN(c2ccc(OC)cc2)CC1)c1c(N)n(Cc2ccccc2)c(=O)[nH]c1=O
The inhibition of the first is higher: 5.7% for the first, 2.4% for the second.

First: O=C(O)c1ccccc1NS(=O)(=O)c1ccc2c3c(cccc13)C(=O)N2
Second: CCOC(=O)c1c2c3c(cccc3[nH]c1=O)C(=O)c1ccccc1-2
The inhibition of the first is higher: -2% for the first, -30.6% for the second.

Compared with `O=S(=O)(Nc1cccc2[nH]ncc12)c1cccs1`, `c1ccc2c(c1)nc1sccn12` is lower in inhibition: 5.1% for the first, -4.9% for the second.

Going from `COc1ccc(C(CNC(=O)CCOc2ccccc2)N(C)C)cc1` (stereo not given) to `c1ccc(OCCCc2nc(-c3cccnc3)no2)cc1`, the inhibition rises from -3.8% to -2.4%.

Going from `O=C(O)c1ccc(COc2ccccc2/C=C2\NC(=O)N(Cc3ccc(F)cc3)C2=O)cc1` to `O=C(O)c1ccc(COc2ccc3ccccc3c2/C=C2/NC(=O)N(c3ccccc3)C2=O)cc1`, the inhibition rises from -7.9% to 22.6%.

First: CCC(=O)Nc1ccc(Cl)c(NC(=O)c2ccc(Br)o2)c1
Second: Cc1ccc(CC(=O)Nc2cccnc2)cc1
The inhibition of the first is lower: 1.8% for the first, 10.1% for the second.

First: N#CC1=C(N)OC2=C(C(=O)CC(c3ccccc3)C2)C1c1ccoc1 (stereo not given)
Second: CC1C(C#N)=C(N)OC2=C1C(=O)CC(c1ccccc1)C2 (stereo not given)
The inhibition of the first is lower: -1.4% for the first, 10.5% for the second.

First: CCN(CC)C(=O)C1=C(C)Nc2nnnn2C1c1cccnc1 (stereo not given)
Second: CCCc1nc(N)c(C#N)c(-c2cccnc2)c1CC
The inhibition of the first is lower: 6.1% for the first, 9.6% for the second.

Going from `CC[n+]1c(/C=C/N(C)c2ccccc2)oc2ccc(F)cc21` to `CC[n+]1c(/C=C/N(C)c2ccccc2)oc2ccccc21`, the inhibition rises from 26.2% to 36.4%.

Going from `CCCc1cc(=O)[nH]c(SCC(=O)N(C)Cc2ccccc2)n1` to `CCCn1c(CCc2ccccc2)n[nH]c1=S`, the inhibition falls from 10.9% to 2.6%.

Going from `O=C(NCc1ccco1)C(C(=O)c1ccccc1)n1ccccc1=O` (stereo not given) to `Cc1ccc(C(C(=O)NCc2ccco2)N(C(=O)Cc2cccs2)c2cccnc2)cc1` (stereo not given), the inhibition falls from 1% to -5%.

First: O=C(NCCNS(=O)(=O)c1ccccc1)N1CCOCC1
Second: O=C(C1=C[C@H](c2csc3ccccc23)C[C@H](OCCCCO)O1)N1CCOCC1
The inhibition of the first is lower: -0.7% for the first, 9.5% for the second.

Compared with `CCOC(=O)C(NC(=O)NC1CCCCC1)(c1ccccc1)C(F)(F)F` (stereo not given), `CCOC(=O)C(NC(=O)Nc1ccc(C(N)=O)cc1)(c1ccccc1)C(F)(F)F` (stereo not given) is lower in inhibition: -5.1% for the first, -6.9% for the second.

Going from `O=C(Cc1ccc(Cl)cc1)NCCS(=O)c1ccc(Cl)cc1` (stereo not given) to `CCCN1CCN(CCCNC(=O)CCn2nc(-c3ccccc3)ccc2=O)CC1`, the inhibition falls from 8% to -12.2%.

First: Cc1ccc(/C=C(/C#N)C(=O)NC(=O)Oc2ccccc2)cc1
Second: N#Cc1c(Nc2ccccc2)sc(C(=O)c2ccc(F)cc2)c1N
The inhibition of the first is higher: 3.4% for the first, 1.5% for the second.

Compared with `O=C(NCc1ccccc1)NC1CCCCC1`, `O=C(NC1CCCCC1)N1CCC(c2nc3ccccc3[nH]2)CC1` is lower in inhibition: 5.5% for the first, 1.1% for the second.

Compared with `Cc1cc(C)n2c(Nc3ccc4c(c3)OCCO4)c(-c3ccc(C)o3)nc2n1`, `Clc1cccc(-c2nnc3sc(-c4ccc5c(c4)OCO5)nn23)c1` is higher in inhibition: 0.2% for the first, 6% for the second.

Going from `O=C(O)C1=C[C@H](c2csc3ccccc23)C[C@H](OCCCCO)O1` to `O=C(O)C1=C[C@@H](c2csc3ccccc23)C[C@@H](OCCCCO)O1`, the inhibition rises from -1.5% to 1.5%.

Compared with `O=C(NC1CC1)C1=C[C@H](c2csc3ccccc23)C[C@H](OCCCCO)O1`, `CCCCNC(=O)CSc1nc2ccccc2c(=O)n1C1CCCC1` is lower in inhibition: 1.4% for the first, 0.1% for the second.

First: c1ccc(COC2CCCN(Cc3nc(-c4cccs4)no3)C2)nc1 (stereo not given)
Second: CCOC(=O)c1c(C)oc2c1c(C=NCc1ccccn1)c(O)c1ccccc12
The inhibition of the first is lower: 13.3% for the first, 32.6% for the second.

Compared with `O=C(Cn1nnc(-c2ccccc2F)n1)Nc1cccc2ncccc12`, `O=C(Oc1ccc(-c2cnc3ccccc3n2)cc1)c1ccco1` is higher in inhibition: -0.5% for the first, 15.4% for the second.

Compared with `CS(=O)(=O)c1ccc2nc(N)sc2c1`, `CCCN=Cc1c(CCC)[nH]n(-c2nc3ccccc3s2)c1=O` is lower in inhibition: 6.1% for the first, 4.7% for the second.

Going from `CCOC(=O)c1c(C)[nH]c(C)c1C(=O)COC(=O)c1ccc(Cl)c(S(N)(=O)=O)c1` to `CCOC(=O)c1c(C)[nH]c(C)c1-c1ccccc1OC`, the inhibition rises from -8.6% to 1.6%.

Going from `O=c1cnnc(Nc2cccc(F)c2)[nH]1` to `CCn1cc(C(=O)NC(=S)Nc2cccc(O)c2)cn1`, the inhibition rises from -14.5% to 0.6%.

Going from `CN(C)C(=O)c1ccc2c(c1)n(C)c(=O)n2C` to `CCOC(=O)c1c(C)cc(=O)oc1C`, the inhibition rises from -6.4% to 3.9%.

Going from `O=C(CNc1ccccc1)NNC1=NCCC1` to `O=C(CNc1ccc(Br)cc1)NNC1=NCCC1`, the inhibition falls from 14.8% to -3.4%.

First: O=C1CCC(C(=O)OC(C(=O)c2c[nH]c3ccccc23)c2ccccc2)=NN1 (stereo not given)
Second: CCOC(=O)c1c(-c2ccccc2)[nH]c2ccc(O)cc12
The inhibition of the first is lower: -1.8% for the first, 5.9% for the second.

Compared with `COc1ccc(N/C=C/C(=O)C(F)(F)F)cc1`, `CN(C)c1ccc(N/C=C/C(=O)C(C)(C)C)cc1` is lower in inhibition: 14.6% for the first, 12.9% for the second.

Going from `CCCc1[nH]n(-c2nc3ccccc3s2)c(=O)c1C=NCC(C)C` to `Cc1ccc(O)c(N=CC2=C(O)c3ccccc3C2=O)c1`, the inhibition rises from 0.7% to 15.3%.

First: CC(=O)c1cccc(NC(=O)CN2C(=S)NC(C)(C)CC2C)c1 (stereo not given)
Second: CC(=O)c1ccc(N2CCN(CC(=O)N(CC(C)C)c3c(N)n(CC(C)C)c(=O)[nH]c3=O)CC2)cc1
The inhibition of the first is lower: -1.5% for the first, -0.1% for the second.

Going from `Cc1ccc(O)c(C=Nc2cc(C)ccc2O)c1` to `Cc1ccc(NC(=S)N2CCCN(Cc3ccc(F)cc3)C2)c(C)c1`, the inhibition falls from 23.3% to -3.7%.

Compared with `CC(C)CN(C(=O)CN1CCN(c2ccc(F)cc2)CC1)c1c(N)n(CC(C)C)c(=O)[nH]c1=O`, `CCN(C(=O)CN1CCN(c2ccccc2)CC1)c1c(N)n(Cc2ccccc2)c(=O)[nH]c1=O` is higher in inhibition: -8.7% for the first, 7.8% for the second.

Compared with `Cc1ccc(N2C(=S)SC3CS(=O)(=O)CC32)cc1` (stereo not given), `CCOC(=O)c1c(C)oc2c1c(C(c1ccccc1)N1CCOCC1)c(O)c1ccccc12` (stereo not given) is higher in inhibition: -0.7% for the first, 30.5% for the second.

Compared with `O=C(CCC1CCCC1)Nc1nnc(-c2ccc3c(c2)OCO3)s1`, `CCOC(=O)c1c(OCC)[nH]c2ccc(O)cc12` is lower in inhibition: 1.1% for the first, -2.7% for the second.

With `O=C1Nc2ccc(NS(=O)(=O)c3cccs3)c3cccc1c23` the inhibition was 65.7% (active).
For `O=C(O)c1ccc(COc2ccc3ccccc3c2/C=C2/NC(=O)N(Cc3ccc(F)cc3)C2=O)cc1`, the inhibition was 52.7% (active).
`CC(C)CC1C(C#N)=C(N)OC2=C1C(=O)CC(c1ccccc1)C2` (stereo not given) was tested, and the inhibition was 57% (active).
With `CC[n+]1c(/C=C/N(C)c2ccccc2)oc2ccc(Cl)cc21` the inhibition was 51.8% (active).
For `CCOC(=O)C(NC(=O)Nc1ccc(O)cc1)(c1ccccc1)C(F)(F)F` (stereo not given), the inhibition was 50.4% (active).
`O=C(O)c1ccccc1C(=O)Nc1ccc(Br)c2cccnc12` was tested, and the inhibition was 53.1% (active).
`O=C(NC1CCCCC1)Oc1cccc2ccccc12` was tested, and the inhibition was 61.4% (active).
In the case of `NC(=O)C1=C[C@H](c2csc3ccccc23)C[C@H](OCCCCO)O1`, the inhibition is reported as 63.4% (active).
With `NC(=O)C1=C[C@@H](c2csc3ccccc23)C[C@@H](OCCCCO)O1` the inhibition was 59.2% (active).
For `N#Cc1c(Nc2cccc(F)c2)sc2c(O)cc(=O)[nH]c12`, the inhibition was 55.8% (active).
In the case of `O=C(CNc1ccc2ccccc2c1)NNC1=NCCC1`, the inhibition is reported as 52.9% (active).
With `CN(C)c1ccc(N/C=C/C(=O)C(F)(F)F)cc1` the inhibition was 56.5% (active).
`CCCc1[nH]n(-c2nc3ccccc3s2)c(=O)c1C=NCC1CCCO1` (stereo not given) was tested, and the inhibition was 51% (active).
With `Cc1ccc(O)c(N=Cc2cccs2)c1` the inhibition was 65.7% (active).
With `CCN(C(=O)CN1CCN(c2ccc(O)cc2)CC1)c1c(N)n(Cc2ccccc2)c(=O)[nH]c1=O` the inhibition was 51.6% (active).
`CC(C)CN(C(=O)CN1CCN(c2ccc(O)cc2)CC1)c1c(N)n(CC(C)C)c(=O)[nH]c1=O` was tested, and the inhibition was 52.3% (active).
With `CCOC(=O)c1c(OCC)[nH]c2c1cc(O)c1ccccc12` the inhibition was 54.7% (active).
`CCOC(=O)c1c(C)[nH]c2c1-c1ccccc1C(=O)C2=O` was tested, and the inhibition was 62.9% (active).
In the case of `CCOC(=O)c1c(C)oc2c1cc(O)c1ccccc12`, the inhibition is reported as 54.3% (active).
